Experimental data as given in PubChem BioAssay.
Activity calls are given as the source filed them. The rule behind the calls is not given here.

These compounds were tested against Protein kinase 7 (PK7), Plasmodium falciparum 3D7 (PF3D7_0213400) (UniProt Q7YTF7) (assay: inhibition of Plasmodium PK7 catalytic activity – biochemical, TCAMS antimalarial set, Kinase-Glo luminescence (AID 1159587)). Details: recombinant PfPK7, Kinase-Glo ATP depletion luminescence.
Sequence of Protein kinase 7 (PK7), Plasmodium falciparum 3D7 (PF3D7_0213400) (Q7YTF7 1-343): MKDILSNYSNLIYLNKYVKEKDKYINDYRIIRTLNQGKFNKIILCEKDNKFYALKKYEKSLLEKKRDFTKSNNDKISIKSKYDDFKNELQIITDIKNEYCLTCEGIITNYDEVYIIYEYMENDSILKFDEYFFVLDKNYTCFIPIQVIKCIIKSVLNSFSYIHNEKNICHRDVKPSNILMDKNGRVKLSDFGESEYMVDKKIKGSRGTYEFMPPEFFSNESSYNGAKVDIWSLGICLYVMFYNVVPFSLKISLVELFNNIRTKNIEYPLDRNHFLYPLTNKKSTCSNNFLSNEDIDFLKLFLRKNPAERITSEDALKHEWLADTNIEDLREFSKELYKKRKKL

outcome, inactive:
O=C(N[C@H]1CCN(Cc2ccc(OCCN3CCNCC3)c(Br)c2)C1)c1ccc(Cl)c(Cl)c1
CCOc1cc(C(=O)NC2CCN(Cc3ccccc3)CC2)ccc1-c1nc2ccc(Cl)cc2[nH]1
O=C(Nc1cccc(-c2ccc(-c3nc4ccccc4[nH]3)cc2)c1)c1cnn2cccnc12
Cc1cccc2[nH]c(-c3ccc(-c4ccc(NC(=O)Nc5cccc(C#N)c5)cc4)cc3)nc12
CCN1CCN(CCCCNc2c3ccccc3nc3ccccc23)CC1
CCc1c(C)nc(-n2nc(C)cc2NC(=O)CC(c2ccccc2)c2ccccc2)[nH]c1=O
Cc1cc(CN2C(=O)C(c3ccccc3)(c3ccccc3)N=C2N)c(C(F)(F)F)o1
CC(=O)Nc1ccc(CN2CCC(NC(=O)c3ccc(-c4cccc(Cl)c4)s3)CC2)cc1
COc1ccc2nccc(NN=Cc3ccccc3[N+](=O)[O-])c2c1
Cc1cc(C(=O)OCC(N)=O)c(C)n1-c1ccc(F)cc1
COc1ccc(Nc2nc(NN=Cc3ccc(-c4ccc([N+](=O)[O-])cc4)o3)nc(Nc3ccccc3)n2)cc1
COc1ccc2nccc([C@@H](O)CN3CCC(NC(=O)c4ccc(Cl)c(Cl)c4)CC3)c2c1
Cc1cccc2[nH]c(-c3ccc(-c4ccc(CN5CCN(CC6CCCN(C)C6)CC5)cc4)cc3)nc12 (stereo not given)
CCOc1ccc(OCCCON2C(N)=NC(N)=NC2(C)C)cc1
Cc1cccc(-n2nc(C)c3c2NC(=O)CC3C(=O)c2ccc(Cl)s2)c1 (stereo not given)
